Test results from the supplement of paper PMC6411743.
± gives the standard deviation of the averaged measurements. Targets with the largest changes are over-represented here; the source holds about 5,400 in all.

Target: T1, B1ALK7|Q14155-1|Q14155-5 (UniProt Q14155)
T1 sequence (whole entry): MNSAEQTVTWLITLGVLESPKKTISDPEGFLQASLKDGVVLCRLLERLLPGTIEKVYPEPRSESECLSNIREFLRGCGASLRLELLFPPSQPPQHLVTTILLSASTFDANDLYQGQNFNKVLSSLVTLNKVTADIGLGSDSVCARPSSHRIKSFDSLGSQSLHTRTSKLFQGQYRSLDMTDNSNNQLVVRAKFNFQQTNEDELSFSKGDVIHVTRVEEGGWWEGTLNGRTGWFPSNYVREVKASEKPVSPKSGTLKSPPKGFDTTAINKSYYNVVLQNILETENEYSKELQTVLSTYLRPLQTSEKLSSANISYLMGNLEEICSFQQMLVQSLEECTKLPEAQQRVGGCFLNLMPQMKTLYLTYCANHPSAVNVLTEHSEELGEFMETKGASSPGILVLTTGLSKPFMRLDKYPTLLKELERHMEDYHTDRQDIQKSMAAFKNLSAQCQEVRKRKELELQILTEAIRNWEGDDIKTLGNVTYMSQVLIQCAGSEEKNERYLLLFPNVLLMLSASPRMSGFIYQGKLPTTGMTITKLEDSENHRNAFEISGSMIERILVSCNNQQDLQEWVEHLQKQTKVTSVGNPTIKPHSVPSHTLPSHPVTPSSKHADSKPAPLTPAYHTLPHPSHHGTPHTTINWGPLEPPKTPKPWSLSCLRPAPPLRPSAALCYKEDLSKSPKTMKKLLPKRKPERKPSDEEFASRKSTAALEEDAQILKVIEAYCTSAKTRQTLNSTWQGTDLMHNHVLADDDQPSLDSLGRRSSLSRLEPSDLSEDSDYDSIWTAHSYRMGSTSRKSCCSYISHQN
Assay: NP40-soluble protein abundance relative to vehicle (solubility fold change) (ratio); higher = more soluble protein in presence of GTP
Method: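 Solubility proteome profiling in Jurkat crude lysate. Lysate was treated with Mg-GTP (0.1-10 mM) for 10 min at room temperature and 3 min at 37 °C, then solubilised with 0.8% NP40 and benzonase, followed by ultracentrifugation. Proteins were quantified by TMT10 LC-MS/MS; the value is the NP40-soluble abundance relative to the NP40-processed vehicle, from 3 independent experiments.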

Nc1nc2c(ncn2[C@@H]2O[C@H](COP(=O)(O)OP(=O)(O)OP(=O)(O)O)[C@@H](O)[C@H]2O)c(=O)[nH]1 [guanosine triphosphate]
NP40-soluble protein abundance (concentration: 0.1mM): 0.994 ± 0.036
NP40-soluble protein abundance (concentration: 0.5mM): 0.9903 ± 0.0023
NP40-soluble protein abundance (concentration: 1mM): 1.004 ± 0.007
NP40-soluble protein abundance (concentration: 2mM): 1.01 ± 0.028
NP40-soluble protein abundance (concentration: 4mM): 0.996 ± 0.015
NP40-soluble protein abundance (concentration: 6mM): 0.9797 ± 0.0044
NP40-soluble protein abundance (concentration: 8mM): 1 ± 0.033
NP40-soluble protein abundance (concentration: 10mM): 0.977 ± 0.046
